Results published in PubChem BioAssay AID624246 (National Center for Advancing Translational Sciences (NCATS), 2012).
In all, about 370,000 compounds went through this assay and about 100 (0.027%) were called active. Many of the other results were omitted from the sample, so actives are more common in it than they were. Values without a mark were called inactive. Calls come from the whole dose curve; as a rule, active = well fitted inhibition curve with a large enough effect in the polarisation, with a control signal flat; inconclusive = small, poorly fitted or top-dose-only effect, or effect the other way, or a change in a side signal; inactive = no such curve, though single readings can be large or run the other way; the % refers to the polarisation.

The compounds below were run against Transcriptional regulator ERG (Homo sapiens) (UniProt P11308) (assay: qHTS for Small Molecule Inhibitors of the ERG Ets/DNA interaction). Details: fluorescence polarization, His-ERG Ets domain / labelled DNA; series mostly up to 76.9 µM; FP activity, negative = inhibition: at the top concentration.
Chain of Transcriptional regulator ERG (Homo sapiens) (P11308 whole entry, looked up, the tested form may be a part): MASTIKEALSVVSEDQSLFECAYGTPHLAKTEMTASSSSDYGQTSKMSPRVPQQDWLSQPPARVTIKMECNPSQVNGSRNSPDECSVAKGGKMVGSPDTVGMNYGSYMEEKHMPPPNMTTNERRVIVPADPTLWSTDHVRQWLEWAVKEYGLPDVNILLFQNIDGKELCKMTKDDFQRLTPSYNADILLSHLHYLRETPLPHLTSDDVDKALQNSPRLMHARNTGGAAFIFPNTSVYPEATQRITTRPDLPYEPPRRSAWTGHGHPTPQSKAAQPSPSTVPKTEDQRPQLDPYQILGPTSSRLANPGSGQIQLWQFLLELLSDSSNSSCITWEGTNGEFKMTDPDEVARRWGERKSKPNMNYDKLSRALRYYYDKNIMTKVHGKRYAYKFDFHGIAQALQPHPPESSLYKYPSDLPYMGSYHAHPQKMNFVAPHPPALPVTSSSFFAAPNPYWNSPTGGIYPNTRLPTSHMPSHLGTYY
Text: The Ets family of proteins is a family of ~30 conserved transcription factors defined by the presence of an ~85 amino acid domain referred to as the Ets domain, which mediates sequence-specific DNA binding to a core DNA element GGAA/T.The Ets family member ERG has been linked to several neoplasms. […] More extensive studies of the effects of over-expression of ERG in prostate cells have recently been carried out and have shown that over-expression of ERG results in increased invasion. […] We will carry out a high throughout screen to identify inhibitors of the interaction between ERG and DNA using a fluorescence polarization (FP) assay with a His-tagged ERG Ets domain and fluorescently-labeled DNA probes to develop small molecule inhibitors of this interaction as probes to test this hypothesis and lay the groundwork for the development of targeted therapies against ERG. NIH Molecular Libraries Probe Production Network [MLPCN] NIH Chemical Genomics Center [NCGC] Grant: NS066464 PI Name: John Bushweller, University of Virgina
1.5 ul of protein solution (1 uM ERG domain in 300mM KCl, 50mM Tris-HCl, 1mM EDTA, 1mM DTT, pH 7.5); 20 nl Control plate and compound library plate; 1.5 ul mixture of 5 nM Fluorescein-DNA and 100nM Texas-615-DNA solution in same buffer as above solution; measure fluorescence polarization sequentially for fluorescein (Excitation = 480 nm, Emission = 535s, 535p nm) and Texas red (Excitation = 555 nm, Emission = 632s, 632p nm).
Potency is the fitted concentration of half-maximal effect.
Throughout, for FP activity, negative = inhibition: % of control where 0% means no effect.

| SMILES | FP activity, negative = inhibition | Potency |
| --- | --- | --- |
| CCC1(C)CC(=O)c2c(ccc3oc(C(=O)Nc4ccc(C(C)=O)cc4)c(C)c23)O1 (stereo not given) | -5.73% | – |
| C/C(CC(=O)NC(C)(C)C)=N\NC(=O)c1ccco1 | 3.01% | – |
| CCc1ccc(NC(=O)c2nn(-c3ccc(C)cc3)c(=O)n(C)c2=O)cc1 | -0.735% | – |
| CCc1nc(-c2cc(S(=O)(=O)N3CCN(c4ccc(OC)cc4)CC3)ccc2OC)no1 | -3.39% | – |
| Cc1c(CNC2CCCCC2)c(C(=O)O)c(C)n1Cc1cccc(Cl)c1 | -2.9% | – |
| COc1ccc(CCNC(=O)c2c3c(nc4ccccc24)C(=O)N(C2CCCCC2)C3)cc1OC | 0.33% | – |
| Fc1cccc(-n2ncc3c2ncn2nc(-c4ccccc4Cl)nc32)c1 | -9.93% | – |
| Cc1ccc(Cn2c(CNC(=O)Cc3cccc(C)c3)nc3cccnc32)cc1 | -4.25% | – |
| CCOc1ccc(NC(=O)c2c(NCc3cccc(OC)c3OC)sc3c2CCC3)cc1 | -10.3% | – |
| CCOC(=O)c1[nH]c(C)c(CCC(=O)NCc2ccccc2C)c1C | -3.1% | – |
| CC1CCN(C(=O)Cn2c(=O)n(-c3ccc(Cl)cc3)c(=O)c3c4c(sc32)CCC4)CC1 | 4.19% | – |
| Cc1ccc(NC(=O)c2nc(S(=O)(=O)Cc3cccc(C)c3)ncc2Cl)cc1 | 1.14% | – |
| CSc1ncc(Cl)c(C(=O)Nc2ccc(S(=O)(=O)N3CCCC(C)C3)cc2)n1 (stereo not given) | 0.507% | – |
| CCc1cccc(C)c1NS(=O)(=O)c1ccc(-c2cc(C)no2)s1 | -4.44% | – |
| Fc1ccccc1Oc1ncnc2c1oc1ccccc12 | -0.355% | – |
| COc1cccc(N=C2SC(C(=O)Nc3cccc(Cl)c3)CC(=O)N2C)c1 (stereo not given) | -5.94% | – |
| O=C(NCc1ccc2c(c1)CCN2C(=O)c1ccccc1)Nc1cc(F)ccc1F | -0.322% | – |
| CCOc1ccccc1NC(=O)CN1CCCN(Cc2cccc(Cl)c2)S1(=O)=O | 4.01% | – |
| CCOc1ccc(CNC(=O)c2cccc(Nc3nc4ccccc4n4nnnc34)c2)cc1OC | -1.27% | – |
| CCOC(=O)c1cc2c(=O)n3ccccc3nc2n(CCCOC)c1=NC(=O)C(C)(C)Oc1ccc(Cl)cc1 | -23.1% | – |
| CCOc1ccc(C2C(=O)N(C3CCCCC3)CC(=O)N2CCC2=CCCCC2)cc1OC (stereo not given) | -1.03% | – |
| Cc1cc(C)cc(OCC(=O)Nc2nc(-c3ccc(F)cc3)ns2)c1 | -4.35% | – |
| COc1ccc(NC(=O)CCCc2nnc3n(CCC(C)C)c(=O)c4sccc4n23)c(OC)c1 | 3.52% | – |
| Cc1ccccc1C(=O)NCc1nc(-c2ccc(Cl)cc2)no1 | -2.03% | – |

| SMILES | FP activity, negative = inhibition | Potency |
| --- | --- | --- |
| COc1ccccc1CNC(=O)c1ccccc1NC(=O)c1nsc2ccccc12 | 0.107% | – |
| COc1ccc(N2CCN(c3nc(-c4ccccc4F)nc4ccccc34)CC2)cc1 | -3% | – |
| CCOC(=O)c1ccc2c(c1)N(Cc1cccc(OC)c1)C(=O)c1ccccc1S2(=O)=O | -4.86% | – |
| O=C(NCc1ccccc1Cl)C1=Cc2cc(Br)ccc2OC1 | 3.13% | – |
| O=C(NCc1ccccc1)c1ccc2c(c1)nc1n2CCCCC1 | -0.294% | – |
| COCCn1c(C)cc(C(=O)COC(=O)CNC(=O)c2ccco2)c1C | – | 7.94 µM (active) |
| CCCc1nn2c(=O)cc(COC(=O)c3ccc(NC(=O)COc4ccc(F)cc4)cc3)nc2s1 | 3.44% | – |
| Cc1ccccc1-c1nc(CS(=O)(=O)CC(=O)Nc2cc(Cl)cc(Cl)c2)c(C)o1 | 1.85% | – |
| COc1cc(NC(=O)CCn2nc(C)cc2C)cc(OC)c1OC | 5.03% | – |
| COC(=O)c1cc(S(=O)(=O)N2CCN(c3cc(Cl)ccc3C)CC2)c[nH]1 | -1.55% | – |
| CCOc1ccccc1NC(=O)CN1CCN(S(=O)(=O)c2ccc(Br)cc2)CC1 | 2.57% | – |
| COc1ccccc1CN1CCC(CNC(=O)c2cnn(-c3ccccc3Cl)c2C2CCN(C(=O)OC(C)(C)C)CC2)CC1 | 2.12% | – |
| Cc1ccc(C(=O)CC2(O)C(=O)N(CCc3ccccc3)c3ccc(Br)cc32)cc1 (stereo not given) | -0.549% | – |
| CCc1cc2c(cc(C(=O)OC)n2Cc2nc(-c3ccc(C)cc3)oc2C)s1 | 2.28% | – |
| Cc1cccc(NC(c2cccc(F)c2)c2ccc3ccc(C)nc3c2O)n1 (stereo not given) | -6.48% | – |
| COc1cccc2cc(/C(C)=N/NC(=O)c3ccco3)oc12 | -10.8% | – |
| Cc1cc(C)cc(OCC(=O)Nc2cc(NC(=O)COc3cc(C)cc(C)c3)cc(C(=O)O)c2)c1 | 1.28% | – |
| CCCn1c(NCc2ccc(N(CC)CC)cc2)nc2ccccc21 | -3.75% | – |
| COc1ccc(OC)c(NC(=O)CSC2=Nc3ccccc3C3=NC(CC(=O)NCc4ccc(F)cc4)C(=O)N23)c1 (stereo not given) | 5.04% | – |
| CCOC(=O)c1ccccc1NC(=O)c1nn(-c2ccc(OC)c(Cl)c2)c(=O)c2c1c1ccccc1n2C | -3.65% | – |
| O=C(Cn1c(=O)n(-c2ccc(F)cc2)c(=O)c2sccc21)Nc1cccc(C(F)(F)F)c1 | -2.35% | – |
| Cc1ccc(C)c(Nc2nnc(-c3ccc(C)c(S(=O)(=O)N4CCCCC4)c3)c3ccccc23)c1 | 0.916% | – |
| O=C(CSc1oc(-c2ccco2)nc1S(=O)(=O)c1ccc(Cl)cc1)c1ccccc1 | 5.44% | – |
| CCOC(=O)c1ccc(CN(Cc2ccccc2)S(=O)(=O)c2ccc(Cl)cc2)cc1 | 0.277% | – |

| SMILES | FP activity, negative = inhibition | Potency |
| --- | --- | --- |
| CC(C)c1ccc(OCC(=O)N(Cc2ccc(N(C)C)cc2)C2CCS(=O)(=O)C2)cc1 (stereo not given) | -0.0046% | – |
| CCOc1ccc(-c2nonc2NC(=O)c2oc3ccc(C)cc3c2C)cc1OCC | 0.0958% | – |
| O=C1CN(C(=O)Nc2ccccc2C(F)(F)F)C(c2ccccc2)c2c(sc3c2CCCC3)N1 (stereo not given) | 6.74% | – |
| Cc1ccc(C(=O)NCCSc2c(C)[nH]c3ccccc23)cc1C | -6.47% | – |
| Cc1cc(C)cc(NC(=O)CSc2oc(-c3ccccc3)nc2S(=O)(=O)c2ccc(Cl)cc2)c1 | 0.322% | – |
| Cc1cccc(C(=O)Nc2ccc(-c3nc4ncccc4o3)cc2C)c1 | -3.97% | – |
| Cc1ccc(C)c(Oc2c(C(F)(F)F)oc3c(CN4CCN(C)CC4)c(O)ccc3c2=O)c1 | 1.61% | – |
| COc1cccc(-c2nnc(SCC(=O)N3CCC(C)CC3)o2)c1 | 1.34% | – |
| O=C(Nc1ccccc1F)C(c1ccccc1)N1Cc2ccccc2C1=O (stereo not given) | -0.37% | – |
| Cc1cccc(N2CCN(C(=O)c3cnc(N4CCCC4)nc3C)CC2)c1C | -2.02% | – |
| CCC1=Nc2cc(C(=O)NCCCOC(C)C)ccc2Sc2ccc(C)cc21 | -0.0425% | – |
| COc1ccccc1CNC(=O)CCCn1c(=O)c2ccccc2n(CC(=O)Nc2ccc(C)cc2Cl)c1=O | 9.36% | – |
| Cc1ccc(CCNC(=O)C2CCN(c3nnc(-n4cccc4CNc4ccc(C)cc4)s3)CC2)cc1 | 0.384% | – |
| COc1ccc(Br)cc1C1CC(=O)Nc2c1c(C)nn2-c1nc(C)cc(C)n1 (stereo not given) | -7.83% | – |
| CN(C(=O)c1ccc2c(c1)N(Cc1cccc(Cl)c1)C(=O)c1ccccc1S2=O)C1CCCCC1 (stereo not given) | -4.59% | – |
| CCOc1ccc(OCC)c(NC(=O)CN(c2ccc(C)cc2)S(=O)(=O)c2c(C)n[nH]c2C)c1 | 0.183% | – |
| CCOC(=O)c1ccc(NC(=O)C2CC(=O)N(c3ccc(C(C)C)cc3)C2)cc1 (stereo not given) | -0.232% | – |
| O=C(CSc1oc(-c2ccco2)nc1S(=O)(=O)c1ccccc1)c1ccc(Cl)cc1 | -11.3% | – |
| Cc1ccc(-n2ncc3c(NCCCn4ccnc4)ncnc32)cc1Cl | -1.49% | – |
| CCCN1C(=O)C(O)(CC(=O)c2ccc(CC)cc2)c2cc(Br)ccc21 (stereo not given) | 6.2% | – |
| COc1cc(NC(=O)Cn2nc(-c3ccc(C)c(C)c3)ccc2=O)cc(OC)c1 | 4.13% | – |
| COc1ccc(CNC(=O)CC2Oc3ccc(C)cc3NC2=O)cc1 (stereo not given) | 1.76% | – |
| COC(=O)c1ccc(NC(=O)c2cnn(-c3ccc(Cl)cc3)c2C2CCN(C(=O)OC(C)(C)C)CC2)cc1 | 2.85% | – |
| CCOC(=O)c1c(NC(=O)/C=C/c2ccc(OC)cc2)sc2c1CCC(C)C2 (stereo not given) | 2.55% | – |

| SMILES | FP activity, negative = inhibition | Potency |
| --- | --- | --- |
| Cc1cc(N2CCCC2)ccc1NC(=O)COc1ccc(Cl)cc1 | 47.5% | – |
| COc1cccc(-c2nc(CS(=O)(=O)CC(=O)N3CCN(c4cc(C)ccc4C)CC3)c(C)o2)c1 | 12.5% | – |
| CCc1ccccc1N(C)C(=O)C1CCCN(c2ncnc3onc(-c4ccc(F)cc4)c23)C1 (stereo not given) | -3.47% | – |
| CC1=C(C(=O)OCC(C)C)C(c2ccc(OCc3ccccc3)cc2)N2C(=O)CCSC2=N1 (stereo not given) | -0.84% | – |
| COc1ccccc1NC(=O)CN1C(=O)c2ccccc2Sc2ccc(C(=O)N3CCCC3)cc21 | -2.51% | – |
| CC(C)c1ccc(NC(=O)C2CCN(c3nc(-c4ccc(C(C)C)cc4)no3)CC2)cc1 | 2.37% | – |
| COc1ccc(NC(C)=O)cc1NC(=O)CN1CCN(c2ccc(F)cc2)CC1 | 2.77% | – |
| COc1cc(NC(=O)Cn2c(=O)n(Cc3ccco3)c(=O)c3oc4ccccc4c32)cc(OC)c1 | 7.39% | – |
| Cc1ccccc1OCCSc1nc2ccc(NC(=O)c3ccco3)cc2s1 | -2.16% | – |
| COc1cccc2c1C(=O)c1c(O)c3c(c(O)c1C2=O)CC(O)(C(C)=NNC(=O)c1ccc(Cl)c(Cl)c1)CC3OC1CC(N)C(O)C(C)O1 (stereo not given) | – | 2.51 µM (active) |
| Cc1nc(SCC(=O)Nc2ccc(C(=O)O)cc2)n[nH]1 | 3.12% | – |
| COc1ccccc1-c1cc2nc(C)c(CCC(=O)O)c(C)n2n1 | -0.16% | – |
| CCN(CC)CCNC(=O)CN1N=C(c2ccc(OC)cc2)CCC1=O | -3.32% | – |
| CC(=O)c1nn(-c2ccc(OC(F)(F)F)cc2)nc1Nc1ccccc1 | -1.16% | – |
| COc1ccc(C)cc1NC(=O)COCc1cc(-c2cccs2)on1 | 8% | – |
| N#Cc1ccc(-c2cccs2)nc1SCc1ccc(Br)cc1 | 12.1% | – |
| Cc1ccc(-c2cc(C(F)(F)F)c(C#N)c(SCC(=O)Nc3ccccc3)n2)cc1 | -0.0269% | – |
| CC(=O)Nc1ccc(NC(=O)CSc2nnc3c4cc(Br)ccc4n(C)c3n2)cc1 | 0.14% | – |
| COc1ccc(C(=O)NCC(c2ccc(N(C)C)cc2)N2CCc3ccccc32)c(OC)c1 (stereo not given) | 2.3% | – |
| COC(=O)c1sccc1S(=O)(=O)N(CC(=O)Nc1ccc(C)c(F)c1)c1ccc(C)c(C)c1 | 2.23% | – |
| CCOc1ccccc1CNC(=O)c1ccc(-n2c(C)cc3c2CCC(C)C3)cc1 (stereo not given) | 5.18% | – |
| COc1ccc(OCC(=O)Nc2cccc(C(=O)OCc3cc(=O)n4nc(C)sc4n3)c2)cc1 | -16% | – |
| COc1cccc(Cn2c(CNS(=O)(=O)c3ccc(Cl)s3)nc3cccnc32)c1 | -3.77% | – |
